# Bioassay records (PubChem)
# FBW7 activator = human FBW7 E3 ligase activation, primary screen | normalized activity (activation), % at 26.1 µM | 650,000 compounds, 0.13% hits | AlphaScreen FBW7–phospho-cyclin E peptide binding, activator screen; in the data active = normalized activity above about 1.9%;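 also: purified mutant Fbw7 with reduced substrate affinity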
# MITF primary = inhibitors of human MITF; O75030; AlphaScreen MITF homodimerization, bead proximity signal; inhibition, % at 2.6 µM; 650,000 compounds, 0.91% hits; AID 1259374; in the data active = inhibition above about 50%;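 also: 0% = vehicle wells with protein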
# Target sequence (O75030 whole entry, looked up): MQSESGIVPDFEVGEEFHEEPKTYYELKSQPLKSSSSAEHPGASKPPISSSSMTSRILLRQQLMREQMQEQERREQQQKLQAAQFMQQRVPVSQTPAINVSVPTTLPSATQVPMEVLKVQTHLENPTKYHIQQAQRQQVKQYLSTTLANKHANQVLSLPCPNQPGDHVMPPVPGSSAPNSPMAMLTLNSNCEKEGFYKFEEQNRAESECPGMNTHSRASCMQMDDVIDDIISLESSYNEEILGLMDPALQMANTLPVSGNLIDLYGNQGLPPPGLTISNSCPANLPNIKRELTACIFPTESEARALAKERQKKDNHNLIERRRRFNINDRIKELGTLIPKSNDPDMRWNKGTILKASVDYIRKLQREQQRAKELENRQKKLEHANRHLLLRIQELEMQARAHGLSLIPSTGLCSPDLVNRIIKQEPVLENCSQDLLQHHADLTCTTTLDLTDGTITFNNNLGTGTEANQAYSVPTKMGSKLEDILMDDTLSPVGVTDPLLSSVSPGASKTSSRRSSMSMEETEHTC
# TEAD-YAP block = TEAD-YAP interaction inhibition | HEK-TIYL cells, TEAD-Gal4/YAP UAS-luciferase luminescence | inhibition, % at 9.12 µM | 640,000 compounds, 1.4% hits; in the data active = inhibition above about 32%;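 also: 0% = median of test compound wells and 100% = reference inhibitor wells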
# GPR151 activ = human GPR151 activation; activation, % at 11.2 µM; 650,000 compounds, 1% hits; PathHunter beta-arrestin GPR151 cells, luminescence; in the data active = activation above about 4.9%;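 also: 0% = median of compound wells and 100% = cells with positive control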
# The depositor's hits bear a star. An excerpt weighted towards active compounds, which were near 3.5% of everything screened.
SMILES,FBW7 activator,MITF primary,TEAD-YAP block,GPR151 activ
CCCNc1nc(Nc2ccc(-n3ccnc3)cc2)nc(N(CC)CC)n1,0,6,5,0
Cc1ccccc1C(=O)N/N=C/c1ccc(O)c(O)c1,0,9,-35,-1
Cc1ccc(NCn2c(=O)oc3cc(Cl)ccc32)cc1,0,8,0,-2
CCN1CCN(Cc2ccc(OC)c(OCc3ccccc3)c2)CC1,0,13,0,-1
Cc1cc(C)cc(NC(=O)c2ccc(CSc3nnc(N)s3)cc2)c1,0,-15,-15,-1
O=C(O)c1cccc(NC(=O)c2cc3ccccc3o2)c1,0,1,39*,3
COc1ccccc1CNC(=O)NCCC(=O)c1ccc(F)cc1,0,-1,0,1
Cc1ccc(/C=N/NC(=O)CCc2c(C)n[nH]c2C)cc1,0,4,33*,0
CCOc1ccc(NC(=O)c2ccc(F)c(S(=O)(=O)N3CCN(c4ccccc4)CC3)c2)cc1,0,0,37*,1
Cc1cc(C)c(NC(=O)C2CCN(S(=O)(=O)c3cccs3)CC2)c(C)c1,0,-3,-11,0
c1ccc(Nc2nc(Nc3ccncc3)nc3nc[nH]c23)cc1,0,-5,25,0
COc1cccc(CSc2nncn3c2cc2oc(C)cc23)c1,24*,6,-5,-1
C=CCn1c(Sc2ncccc2[N+](=O)[O-])nnc1-c1ccc2c(c1)OCO2,0,-1,12,-1
CCCOc1ccc(C2C(C(=O)OC)=CN(CCC)C=C2C(=O)OC)cc1,3.0*,6,-5,2
CCOC(=O)COc1cccc(/C=C2\Oc3cc(OC)ccc3C2=O)c1,0,5,-1,0
CC(C)n1cnc2c(Nc3ccc4c(c3)OCO4)nc(Nc3cnccn3)nc21,12*,-2,-5,0
Nc1nc(NCc2cccc(C(F)(F)F)c2)cc(-c2ccccc2)n1,0,2,45*,1
OC1CCN(c2ccc(Nc3nccc(-c4cc(F)cc(N5CCOCC5)c4)n3)cc2)CC1,0,10,48*,1
CCOc1ccc(C2=CC(c3ccc(F)cc3)c3ccccc3O2)cc1 (configuration not stated),0,0,6,-1
O=C(c1cc(-c2cccs2)n(CC(=O)N2CCCc3ccccc32)n1)N1CCOCC1,0,-5,51*,0
COc1ccc(CCNCC(=O)N2c3ccccc3C(C)CC2(C)C)cc1 (configuration not stated),0,14,4,0
O=C(CSc1nnc(-c2ccco2)n1-c1ccccc1)Nc1nccs1,0,-20,1,-1
Cc1cnc(Nc2ccc(-n3ccnc3)cc2)nc1Nc1ccc2c(c1)OCO2,0,2,60*,-2
COc1ccc2c(-c3ccccc3)cc(NCCCN(C)C)nc2c1,0,68*,-13,-1
CCC1=NN(C(=O)c2ccc(Br)cc2)C(O)(C(F)(F)F)C1 (configuration not stated),0,6,5,1
SMILES,FBW7 activator,MITF primary,TEAD-YAP block,GPR151 activ
COc1ccccc1-n1c(SCC(=O)NCc2cccs2)nnc1-c1cccnc1,3.3*,-1,4,-1
O=C(Nc1ccc2nc3n(c(=O)c2c1)CCCCC3)C(=O)N1CCc2ccccc2C1,0,-11,7,0
Cc1c(C(=O)OCCOC(C)C)[nH]c2c1C(=O)CC(c1cccs1)C2 (configuration not stated),0,-9,51*,1
O=C(CC1CCCC1)NCC1CCC2(CCN(C(=O)c3ccc(F)cc3)CC2)O1 (configuration not stated),2.0*,25,12,1
COc1cc(C2CC(=O)c3c([nH]c(C(=O)OCCSC)c3C)C2)cc(OC)c1OC (configuration not stated),0,7,56*,5
Fc1cccc(Nc2nc(NCC3CCCO3)c3ccccc3n2)c1 (configuration not stated),0,-21,45*,5
O=C(NCC1Cc2c(F)ccc(-c3ccc(C(=O)C4CC4)cc3)c2O1)c1cnsn1 (configuration not stated),0,-10,56*,-1
O=C(N1CCN(c2ccccc2F)CC1)N1c2ccccc2Sc2ccccc21,0,11,64*,2
CCC(=O)Nc1nnc(SCc2cc(=O)c(OC(=O)c3cccc(C)c3)co2)s1,0,5,8,1
O=C(O)CCCc1nc(-c2cccs2)no1,0,-4,-5,2
O=C(O)c1ccccc1/C=N/Nc1nc2ccccc2s1,0,5,94*,-7
Nc1nc(Nc2nccc3ccccc23)cc(NC2CCN(Cc3ccccc3)CC2)n1,0,8,11,2
Cc1cc(C)n(-c2ccc(N3CCN(C(=O)COc4ccccc4)CC3)nn2)n1,1,17,3,-1
Cc1csc(C(=O)O)c1NC(=O)c1ccc(F)cc1,0,-1,-2,1
N#CC(C#N)=NNc1ccc(O)c(C(=O)O)c1,0,79*,3,0
O=C(Nc1ccccc1F)C1=CC(=O)C2C=CC=CC2O1 (configuration not stated),0,-5,-25,-1
Cc1nc2ncccc2c(=O)n1-c1ccc(NC(=O)c2cc(Br)ccc2Cl)cc1,0,2,1,0
Cc1ccc(C(=O)c2cc([N+](=O)[O-])ccc2N2CCN(C)CC2)cc1,0,18,51*,0
CCOC(=O)c1[nH]c(C)c(C(=O)c2ccccc2Cl)c1C,0,9,22,1
Nc1cc2c(cc1[N+](=O)[O-])OCCO2,0,-12,-3,0
CCN1CCN(C(c2ccc3ncccc3c2)c2nnnn2C(C)(C)C)CC1 (configuration not stated),0,10,0,1
O=[N+]([O-])c1cc(Cl)c(Sc2nc3ccccc3s2)c(Cl)c1,1,35,49*,0
CC1CCN(C(=O)CSc2ncccc2-c2nc3ccccc3[nH]2)CC1,0,-9,49*,-2
COc1ccc(-c2nc(C(N)=O)c3[nH]c(=O)n(-c4ccc(F)cc4)c3n2)cc1O,1,16,54*,1
CCOC(=O)C1CCN(Cc2cccc(OC)c2O)CC1,0,19,-3,0
N#Cc1sc2nccc(Nc3ccccc3)c2c1N,0,6,34*,0
CCOC(=O)c1cnc2c(Cl)cccc2c1NCc1ccco1,0,-10,-8,-1
COc1ccc(OC)c(C2=NOC(C(=O)NCc3ccccc3)C2)c1 (configuration not stated),0,16,16,1
